A selection: hits, their analogues and other compounds. The true share with any hit is near 3.1%.
PAFAH1B3 FP inh: blocks human PAF acetylhydrolase 1B catalytic subunit 3; recombinant PAFAH1B3, FP-rhodamine probe, fluorescence polarization; Q15102; inhibition, % at 3.39 µM; actives 0.28% (n = 340,000); AID 492972;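 active = inhibition above the screen-wide average of all tested compounds plus 3 SD, cut at about 25% in these data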;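 note: 0% = enzyme with DMSO only and 100% = wells lacking PAFAH1B3 protein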
E coli Lon inh: E. coli protease La inhibition. P0A9M0. purified E. coli Lon protease, fluorescence polarization. inhibition, % at 7.94 µM. actives 0.42% (n = 360,000); in the data active = inhibition above about 13%, passing the limit was not always enough;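 note: 0% = enzyme with probe and DMSO and 100% = no enzyme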
PAFAH1B2 FP inh: blocks human PAF acetylhydrolase 1b catalytic subunit 2 | AID 492953 | P68402 | recombinant PAFAH1B2, FP-rhodamine activity probe, fluorescence polarization | inhibition, % at 3.39 µM | actives 1.2% (n = 340,000);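 active = inhibition above the mean of all tested compounds plus 3 SD, cut at about 24% in these data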;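 note: 0% = enzyme with DMSO and 100% = wells lacking PAFAH1B2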
Target sequence (P68402 whole entry, looked up): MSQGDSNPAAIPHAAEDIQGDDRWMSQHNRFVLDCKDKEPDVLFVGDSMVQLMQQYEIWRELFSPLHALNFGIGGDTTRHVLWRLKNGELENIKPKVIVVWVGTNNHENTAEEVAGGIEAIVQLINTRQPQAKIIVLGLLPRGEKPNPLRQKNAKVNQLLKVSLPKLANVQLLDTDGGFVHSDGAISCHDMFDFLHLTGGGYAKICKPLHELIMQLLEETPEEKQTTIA
Rin1 Abl inh: human Rin1-Abl interaction inhibition. inhibition, % at 7.35 µM. TR-FRET Rin1/Abl binding, biochemical. P00519+Q13671. actives 0.4% (n = 360,000); in the data active = inhibition above about 5%, passing the limit was not always enough
pPAFAH FP inh: inhibitors of human plasma PAF acetylhydrolase (pPAFAH); Q13093; recombinant pPAFAH, FP-rhodamine probe fluorescence polarization; inhibition, % at 3.39 µM; actives 1.5% (n = 330,000); AID 463082;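 active = inhibition above the mean inhibition across the screen plus 3 SD, cut at about 25% in these data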;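 note: inhibitors block binding of the rhodamine activity-based probe so polarization drops; 0% = enzyme with DMSO and 100% = wells lacking pPAFAH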
Target sequence (Q13093 whole entry, looked up): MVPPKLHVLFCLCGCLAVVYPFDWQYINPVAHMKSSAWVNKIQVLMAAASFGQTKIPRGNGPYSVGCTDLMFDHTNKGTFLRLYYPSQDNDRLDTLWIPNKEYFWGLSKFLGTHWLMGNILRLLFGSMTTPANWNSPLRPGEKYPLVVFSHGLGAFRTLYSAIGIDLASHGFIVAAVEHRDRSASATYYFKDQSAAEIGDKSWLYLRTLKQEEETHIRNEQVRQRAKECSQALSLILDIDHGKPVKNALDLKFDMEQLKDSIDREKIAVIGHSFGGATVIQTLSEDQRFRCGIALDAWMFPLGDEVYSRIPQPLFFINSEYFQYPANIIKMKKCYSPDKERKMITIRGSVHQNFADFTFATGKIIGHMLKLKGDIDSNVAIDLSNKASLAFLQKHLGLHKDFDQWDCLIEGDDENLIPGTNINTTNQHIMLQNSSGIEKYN
PAFAH2 inh: PAFAH2 (human) inhibition; inhibition, % at 3.39 µM; AID 492956; recombinant PAFAH2, FP-rhodamine activity probe, fluorescence polarization; actives 0.99% (n = 340,000);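 active = inhibition above the mean over all tested compounds plus 3 SD, cut at about 30% in these data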;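 note: inhibitors block probe labeling of enzyme so polarization drops; 0% = enzyme with DMSO and 100% = wells lacking PAFAH2 protein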
* marks the source's active call; other numbers are inactive results.

What do the screens show for `O=C(NCCc1ccccc1)C1CCCN1C(=O)Nc1ccccc1` (stereo unspecified)?
PAFAH1B3 FP inh: 6; E coli Lon inh: -14; PAFAH1B2 FP inh: -3; Rin1 Abl inh: 3; pPAFAH FP inh: -2; PAFAH2 inh: -8

Results for O=C(NNc1c2ccccc2nc2ccccc12)c1cccc(O)c1 ?
PAFAH1B3 FP inh: 16; E coli Lon inh: -39; PAFAH1B2 FP inh: 8; Rin1 Abl inh: -4; pPAFAH FP inh: 26*; PAFAH2 inh: 16

What do the screens show for `Cc1ccccc1NC(=O)Cc1nc(COC(=O)Cc2cccc(C(F)(F)F)c2)cs1`?
E coli Lon inh: 2; Rin1 Abl inh: 3

Results for Cc1ccccc1SCc1noc(C(=O)NCC2CCCO2)c1C(=O)O (stereo unspecified) ?
PAFAH1B3 FP inh: 4; E coli Lon inh: 8; PAFAH1B2 FP inh: 9; Rin1 Abl inh: 0; pPAFAH FP inh: 4; PAFAH2 inh: 26

What do the screens show for `O=[N+]([O-])c1cc(-c2cnc3ccccc3n2)ccc1Oc1ccc(Br)cc1`?
PAFAH1B3 FP inh: 2; E coli Lon inh: -10; PAFAH1B2 FP inh: 54*; Rin1 Abl inh: -3; pPAFAH FP inh: 5; PAFAH2 inh: -7

How did CC(C)(C)NS(=O)(=O)c1ccc(CCC(=O)N2CCCC2)cc1 do in these assays?
PAFAH1B3 FP inh: 2; E coli Lon inh: 2; PAFAH1B2 FP inh: 5; Rin1 Abl inh: 2; pPAFAH FP inh: 10; PAFAH2 inh: -5

How did COc1ccc2ccccc2c1C(=O)/C=C\c1ccoc1 do in these assays?
PAFAH1B3 FP inh: 0; E coli Lon inh: -6; PAFAH1B2 FP inh: 1; Rin1 Abl inh: 2; pPAFAH FP inh: 27*; PAFAH2 inh: 6

What do the screens show for `CCCCc1ccc(C2C3=C(CC(C)(C)CC3=O)NC3=C2C(=O)c2ccccc23)cc1` (stereo unspecified)?
PAFAH1B3 FP inh: 16; E coli Lon inh: 1; PAFAH1B2 FP inh: -5; Rin1 Abl inh: -3; pPAFAH FP inh: 27*; PAFAH2 inh: -7

How did CC(C)CNC(=O)c1cccc(NC(=O)CSc2ccc(Cl)cc2)c1 do in these assays?
PAFAH1B3 FP inh: 7; E coli Lon inh: -7; PAFAH1B2 FP inh: 30*; Rin1 Abl inh: 0; pPAFAH FP inh: 3; PAFAH2 inh: -3

What do the screens show for `O=C(CSc1ccccc1)NCCc1ccc(F)cc1`?
PAFAH1B3 FP inh: -1; E coli Lon inh: 2; PAFAH1B2 FP inh: 27*; Rin1 Abl inh: 2; pPAFAH FP inh: -1; PAFAH2 inh: -4

What do the screens show for `COc1ccc(NS(=O)(=O)c2cccc(C(=O)NCC3(N(C)C)CCCCC3)c2)cc1`?
PAFAH1B3 FP inh: 6; E coli Lon inh: -4; PAFAH1B2 FP inh: -5; Rin1 Abl inh: 3; pPAFAH FP inh: 30*; PAFAH2 inh: -5

How did C/C=C(\C)C(=O)O[C@@H]([C@H](O)c1cc2ccc(=O)oc2cc1OC)C(C)(C)O do in these assays?
PAFAH1B3 FP inh: -1; E coli Lon inh: 4; PAFAH1B2 FP inh: 2; Rin1 Abl inh: 1; pPAFAH FP inh: 2; PAFAH2 inh: -3

What do the screens show for `Cc1nnc(SCC(=O)Nc2cc(C(N)=O)cc(C(N)=O)c2)n1-c1ccccc1`?
PAFAH1B3 FP inh: -2; E coli Lon inh: 9; PAFAH1B2 FP inh: 28*; Rin1 Abl inh: 0; pPAFAH FP inh: 3; PAFAH2 inh: 2

Results for O=C(Cc1ccccc1)Nc1ccccc1C(=O)N1CCN(c2ccccc2)CC1 ?
PAFAH1B3 FP inh: 1; E coli Lon inh: -13; PAFAH1B2 FP inh: -5; Rin1 Abl inh: 1; pPAFAH FP inh: 2; PAFAH2 inh: -5

What do the screens show for `COc1cc(N)c(C(=O)c2nccc3cc(OC)c(OC)cc23)cc1OC`?
PAFAH1B3 FP inh: -2; E coli Lon inh: 8; PAFAH1B2 FP inh: 8; Rin1 Abl inh: -4; pPAFAH FP inh: -1; PAFAH2 inh: 1

What do the screens show for `Cc1cnc(C(=O)OC(C)C(=O)Nc2cccc3ccccc23)cn1` (stereo unspecified)?
PAFAH1B3 FP inh: 5; E coli Lon inh: -8; PAFAH1B2 FP inh: 3; Rin1 Abl inh: -1; pPAFAH FP inh: -4; PAFAH2 inh: 4

What do the screens show for `c1ccc(-c2cn(-c3ccccc3)c3ncnc(N4CCCCC4)c23)cc1`?
PAFAH1B3 FP inh: 7; E coli Lon inh: 1; PAFAH1B2 FP inh: 2; Rin1 Abl inh: 0; pPAFAH FP inh: 18; PAFAH2 inh: -6

How did O=C(CSc1ccc(Cl)cc1)OCc1nnc(-c2ccccc2)o1 do in these assays?
PAFAH1B3 FP inh: 9; E coli Lon inh: 6; PAFAH1B2 FP inh: 96*; Rin1 Abl inh: 2; pPAFAH FP inh: 26*; PAFAH2 inh: 11

How did CCN(C(=O)c1ccc(NC(=O)Cc2ccccc2)cc1)c1ccccc1 do in these assays?
PAFAH1B3 FP inh: 9; E coli Lon inh: -16; PAFAH1B2 FP inh: 26*; Rin1 Abl inh: 1; PAFAH2 inh: 1

What do the screens show for `CCCc1nnc(NC(=O)C23CC4CC(CC(C4)C2)C3)s1`?
PAFAH1B3 FP inh: 3; E coli Lon inh: 4; PAFAH1B2 FP inh: 25*; Rin1 Abl inh: 2; PAFAH2 inh: 4

Results for O=C1OC(c2ccco2)=N/C1=C\c1ccc(-c2cccc(C(F)(F)F)c2)o1 ?
PAFAH1B3 FP inh: 3; E coli Lon inh: 2; PAFAH1B2 FP inh: 1; Rin1 Abl inh: 1; pPAFAH FP inh: 27*; PAFAH2 inh: 10

Results for COc1cccc(N2CCN(C(=O)c3cccc(NC4=NC5CS(=O)(=O)CC5S4)c3)CC2)c1 (stereo unspecified) ?
PAFAH1B3 FP inh: 2; E coli Lon inh: 2; PAFAH1B2 FP inh: 3; Rin1 Abl inh: 1; pPAFAH FP inh: 1; PAFAH2 inh: 1

Results for Cc1nn(C(=O)c2cccnc2)c(C)c1Sc1ccc(Br)cc1 ?
PAFAH1B3 FP inh: 6; E coli Lon inh: -1; PAFAH1B2 FP inh: 28*; Rin1 Abl inh: 0; pPAFAH FP inh: 0; PAFAH2 inh: 0

What do the screens show for `CCN(CC)c1ccc(/C=N/NC(=O)c2nnn(-c3nonc3N)c2C(C)C)c(O)c1`?
PAFAH1B3 FP inh: 12; E coli Lon inh: 3; PAFAH1B2 FP inh: 13; Rin1 Abl inh: -1; pPAFAH FP inh: 28*; PAFAH2 inh: 11

How did CC1=NN(c2cccc(Cl)c2)C(=O)C1 do in these assays?
PAFAH1B3 FP inh: 8; E coli Lon inh: -17; PAFAH1B2 FP inh: 8; Rin1 Abl inh: 32*; pPAFAH FP inh: -4; PAFAH2 inh: 4

What do the screens show for `O=C(/C=C\c1ccco1)NC(=S)Nc1ccccc1O`?
PAFAH1B3 FP inh: 6; E coli Lon inh: -12; PAFAH1B2 FP inh: 1; Rin1 Abl inh: 0; pPAFAH FP inh: 33*; PAFAH2 inh: -2

What do the screens show for `CC(CCc1ccccc1)NS(=O)(=O)c1ccccc1` (stereo unspecified)?
PAFAH1B3 FP inh: 8; E coli Lon inh: -8; PAFAH1B2 FP inh: 33*; Rin1 Abl inh: 0; pPAFAH FP inh: 16; PAFAH2 inh: 4
